# Many of the other results were omitted from the sample, so the strongest signals are more common in it than they were.
# B1: XCL (Xerocomus chrysenteron) (protein)
# chain: MSYSITLRVYQTNRDRGYFSIVEKTVWHFANGGTWSEANGAHTLTQGGSGTSGVLRFLSTKGERITVAVGVHNYKRWCDVVTGLKPDETALVINPQYYNNGGRDYVREKQLAEYSVTSAIGTKVEVVYTVAEGNNLEANVIFS
# Experiments:
# Test in all cases: glycan array binding signal (z-score within array); higher = stronger binding
# Details in all cases: glycan notation: IUPAC condensed, linker removed
# [1] = molecular target: Fuc(a1-2)Gal(b1-4)GlcNAc(b1-3)[Fuc(a1-2)Gal(b1-4)GlcNAc(b1-6)]GalNAc
# How it was run: (§1)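 Negative Z-scores can be read as non-binding. The Z-score is calculated within each array and then averaged across arrays of one protein sequence at different concentrations or buffers and across linkers. Arrays, 3228 in all, were curated from the Consortium for Functional Glycomics database and kept only where the protein sequence was available.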
# [2] = molecular target: Fuc(a1-2)[Gal(a1-3)]Gal(b1-3)GalNAc
# How it was run: as §1
# [3] = molecular target: Fuc(a1-2)[Gal(a1-3)]Gal(b1-3)GlcNAc(b1-3)GalNAc
# How it was run: as §1
# [4] = molecular target: Fuc(a1-2)[GalNAc(a1-3)]Gal
# How it was run: as §1
# [5] = molecular target: Fuc(a1-2)[GalNAc(a1-3)]Gal(b1-3)GlcNAc(b1-3)GalNAc
# How it was run: as §1
# [6] = molecular target: Fuc(a1-3)[Gal(b1-4)]GlcNAc(b1-2)Man(a1-3)[Fuc(a1-3)[Gal(b1-4)]GlcNAc(b1-2)Man(a1-6)]Man(b1-4)GlcNAc(b1-4)GlcNAc
# How it was run: as §1
# [7] = molecular target: Fuc(a1-3)[Gal(b1-4)]GlcNAc(b1-3)Gal(b1-3)[Fuc(a1-4)]GlcNAc
# How it was run: as §1
# Gal(a1-3)GalNAc = molecular target: Gal(a1-3)GalNAc
# How it was run: as §1
# [8] = molecular target: Gal(b1-3)GalNAc(a1-3)[Fuc(a1-2)]Gal(b1-4)GlcNAc
# How it was run: as §1
# [9] = molecular target: Gal(b1-4)GlcNAc(b1-2)Man(a1-3)[Man(a1-6)]Man(b1-4)GlcNAc(b1-4)GlcNAc
# How it was run: as §1
# [10] = molecular target: Gal(b1-4)GlcNAc(b1-3)[Gal(b1-4)GlcNAc(b1-6)]GalNAc
# How it was run: as §1
# Gal3S(b1-3)GalNAc = molecular target: Gal3S(b1-3)GalNAc
# How it was run: as §1
# [11] = molecular target: Gal3S(b1-3)[Fuc(a1-4)]GlcNAc
# How it was run: as §1
# Gal6S(b1-3)GlcNAc6S = molecular target: Gal6S(b1-3)GlcNAc6S
# How it was run: as §1
# Glc(b1-4)Glc = molecular target: Glc(b1-4)Glc
# How it was run: as §1
# [12] = molecular target: GlcNAc(a1-4)Gal(b1-4)GlcNAc
# How it was run: as §1
# [13] = molecular target: GlcNAc(a1-4)Gal(b1-4)GlcNAc(b1-3)Gal(b1-4)GlcNAc(b1-3)Gal(b1-4)GlcNAc
# How it was run: as §1
# [14] = molecular target: GlcNAc(b1-2)Gal(b1-3)GalNAc
# How it was run: as §1
# [15] = molecular target: GlcNAc(b1-2)Man(a1-3)[GlcNAc(b1-2)Man(a1-6)]Man(b1-4)GlcNAc(b1-4)GlcNAc
# How it was run: as §1
# [16] = molecular target: GlcNAc(b1-2)Man(a1-3)[GlcNAc(b1-4)][GlcNAc(b1-2)Man(a1-6)]Man(b1-4)GlcNAc(b1-4)GlcNAc
# How it was run: as §1
# [17] = molecular target: GlcNAc(b1-2)[GlcNAc(b1-4)]Man(a1-3)[GlcNAc(b1-4)][GlcNAc(b1-2)Man(a1-6)]Man(b1-4)GlcNAc(b1-4)GlcNAc
# How it was run: as §1
# [18] = molecular target: GlcNAc(b1-2)[GlcNAc(b1-6)]Man(a1-6)[GlcNAc(b1-2)Man(a1-3)][GlcNAc(b1-4)]Man(b1-4)GlcNAc(b1-4)GlcNAc
# How it was run: as §1
# GlcNAc(b1-3)Gal = molecular target: GlcNAc(b1-3)Gal
# How it was run: as §1
# [19] = molecular target: GlcNAc(b1-3)Gal(b1-3)GalNAc
# How it was run: as §1
# [20] = molecular target: GlcNAc(b1-3)[GlcNAc(b1-4)][GlcNAc(b1-6)]GlcNAc
# How it was run: as §1
# [21] = molecular target: GlcNAc(b1-3)[GlcNAc(b1-6)]GalNAc
# How it was run: as §1
# [22] = molecular target: GlcNAc(b1-4)Gal(b1-4)GlcNAc
# How it was run: as §1
# Kdn(a2-3)Gal(b1-4)Glc = molecular target: Kdn(a2-3)Gal(b1-4)Glc
# How it was run: as §1
# [23] = molecular target: Neu5Ac(a2-3)Gal(b1-3)GalNAc6S
# How it was run: as §1
# [24] = molecular target: Neu5Ac(a2-3)Gal(b1-4)GlcNAc(b1-2)Man(a1-3)[Neu5Ac(a2-6)Gal(b1-4)GlcNAc(b1-2)Man(a1-6)]Man(b1-4)GlcNAc(b1-4)GlcNAc
# How it was run: as §1
# [25] = molecular target: Neu5Ac(a2-3)Gal(b1-4)[Fuc(a1-3)]GlcNAc
# How it was run: as §1
# [26] = molecular target: Neu5Ac(a2-3)GalNAc(b1-4)GlcNAc
# How it was run: as §1
# [27] = molecular target: Neu5Ac(a2-6)Gal(b1-4)GlcNAc(b1-3)Gal(b1-4)GlcNAc(b1-3)Gal(b1-4)GlcNAc
# How it was run: as §1
# [28] = molecular target: Neu5Ac(a2-6)GlcNAc(b1-4)GlcNAc
# How it was run: as §1
# [29] = molecular target: Neu5Ac(a2-8)Neu5Ac(a2-3)Gal(b1-4)Glc
# How it was run: as §1
# [30] = molecular target: Neu5Ac(a2-8)Neu5Ac(a2-3)[GalNAc(b1-4)]Gal(b1-4)Glc
# How it was run: as §1
# Neu5Gc(a2-6)GalNAc = molecular target: Neu5Gc(a2-6)GalNAc
# How it was run: as §1
binder,measurement,setting,value
B1,glycan array binding signal (z-score),[1],-0.27
same,glycan array binding signal (z-score),[2],-0.324
same,glycan array binding signal (z-score),[3],-0.303
same,glycan array binding signal (z-score),[4],-0.237
same,glycan array binding signal (z-score),[5],-0.249
same,glycan array binding signal (z-score),[6],-0.324
same,glycan array binding signal (z-score),[7],-0.31
same,glycan array binding signal (z-score),Gal(a1-3)GalNAc,-0.207
same,glycan array binding signal (z-score),[8],3.43
same,glycan array binding signal (z-score),[9],-0.272
same,glycan array binding signal (z-score),[10],-0.282
same,glycan array binding signal (z-score),Gal3S(b1-3)GalNAc,3.44
same,glycan array binding signal (z-score),[11],-0.322
same,glycan array binding signal (z-score),Gal6S(b1-3)GlcNAc6S,-0.321
same,glycan array binding signal (z-score),Glc(b1-4)Glc,-0.304
same,glycan array binding signal (z-score),[12],2.15
same,glycan array binding signal (z-score),[13],5.84
same,glycan array binding signal (z-score),[14],-0.139
same,glycan array binding signal (z-score),[15],4.71
same,glycan array binding signal (z-score),[16],5.38
same,glycan array binding signal (z-score),[17],4.92
same,glycan array binding signal (z-score),[18],3.42
same,glycan array binding signal (z-score),GlcNAc(b1-3)Gal,0.225
same,glycan array binding signal (z-score),[19],3.71
same,glycan array binding signal (z-score),[20],0.592
same,glycan array binding signal (z-score),[21],0.896
same,glycan array binding signal (z-score),[22],-0.303
same,glycan array binding signal (z-score),Kdn(a2-3)Gal(b1-4)Glc,-0.294
same,glycan array binding signal (z-score),[23],3.87
same,glycan array binding signal (z-score),[24],-0.32
same,glycan array binding signal (z-score),[25],-0.3
same,glycan array binding signal (z-score),[26],-0.279
same,glycan array binding signal (z-score),[27],-0.311
same,glycan array binding signal (z-score),[28],-0.322
same,glycan array binding signal (z-score),[29],-0.311
same,glycan array binding signal (z-score),[30],-0.316
same,glycan array binding signal (z-score),Neu5Gc(a2-6)GalNAc,0.059
